# Data from PubChem BioAssay (NCATS).
# Results filed as inconclusive are left out. Entries that show only a call come without a potency. Active and inactive are the calls of the source. Unless noted, the call rests on the fitted dose curve; in most records, active means well fitted curve in the direction sought with a large enough effect; inconclusive means small, poorly fitted or top-dose-only effect, or another doubt; inactive means no such curve, though single readings can be large; an effect the other way counts as inactive or inconclusive.
# Assays:
# [1] = target: Cytochrome P450 1A2 (Homo sapiens) (UniProt P05177); experiment: p450-cyp1a2 (AID 410; calls by dose curve)
# Outline: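 O-Demethylation of luciferin 6' methyl ether by human CYP1A2 is monitored as luciferase luminescence. Substrate sits at Km (100uM); enzyme is 20nM. Values are scaled to 57 uM furafylline as maximal inhibition.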
# [2] = target: Glucocorticoid receptor (Homo sapiens) (UniProt P04150); experiment: GR-GFP Redistribution (AID 450;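 active means compounds whose dose series gives a full or clear partial fitted curve of increased nuclear translocation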; further: potency means the concentration at half of the fitted maximal effect); conditions: U2OS GR-GFP nuclear translocation, laser cytometry, 2 h
# [3] = target: Glucocorticoid receptor (Homo sapiens) (UniProt P04150); experiment: GR-EFC Redistribution (AID 451; calls by dose curve; further: potency means the concentration at half of the fitted maximal effect); conditions: CHO-K1 GR-EFC translocation, beta-gal luminescence, 2 h
# Outline: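 CHO-K1 cells stably expressing nuclear-localized β-gal enzyme acceptor and GR fused C-terminally to the enzyme donor fragment; ligand-driven nuclear translocation restores β-gal by complementation. Compounds titrated up to 46 uM final, 2 h at 37 °C; luminescence read.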
# [4] = target: Mitogen-activated protein kinase 10 (Mus musculus) (UniProt Q61831); experiment: JNK3 AlphaScreen Assay (AID 530; active means well fitted curve in either direction with a large enough effect, not every such curve was filed as active;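 further: kinase came from lysate of stimulated human HepG2 cells; signal reports phosphorylation of biotinylated GST-cJun 1-79 at Ser73 with 10 µM ATP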)
# Outline: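 Phosphorylation of biotinylated GST-cJun(1-79) at Ser73 is measured by AlphaScreen proximity luminescence. Enzyme is JNK3 in HepG2 lysates activated with interleukin-1beta and tumor necrosis factor alpha; ATP is 10 uM final.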
# [5] = target: 3',5'-cyclic-AMP phosphodiesterase 4B (Homo sapiens) (UniProt Q07343); experiment: qHTS Assay for Inhibitors of PDE-IV (AID 607; active means well fitted activation curve with a large enough effect in the main read-out, with a control signal flat, not every such curve was filed as active)
# Outline: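 Live HEK293 cells with a modified cyclic nucleotide-gated (CNG) channel report intracellular cAMP via membrane-potential dye fluorescence (ex 535/em 590 nm). Endogenous PDE-IV was targeted. Compounds were tested at up to 22.9 uM final; RO 20-1724 100 uM served as control.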
# [6] = target: Cytochrome P450 2C9 (Homo sapiens) (UniProt P11712); experiment: qHTS Assay for Inhibitors and Substrates of Cytochrome P450 2C9 (AID 883); further: nearly all actives have a fitted effect of over 60% in size
# Outline: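 A luminogenic readout tracked human CYP2C9 (10nM) converting deoxyluciferin (100uM, at KM) in 25mM KPO4 during 60 min at 37C with regenerated NADPH. Values normalized to 57uM sulphaphenazole as complete inhibition.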
# [7] = target: Ubiquitin carboxyl-terminal hydrolase 1 (Homo sapiens) (UniProt O94782); experiment: Inhibitors of USP1/UAF1: Pilot qHTS (AID 504865);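 further: rhodamine fluorescence freed from ubiquitin-rhodamine substrate followed over time; top concentration of the series differs between compounds; nearly all actives have a fitted effect of over 35% in size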
# Outline: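 1nM USP1/UAF1 + cpd, 15 min RT; start w/ Ub-Rho 150nM final; kinetic FL 480/540 nm, 6 reads q60 s. Buffer 50mM HEPES pH 7.8, 0.5mM EDTA, 1mM TCEP, 0.01% Tween-20, 0.1 mg/ml BSA.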
# [8] = target: DNA dC->dU-editing enzyme APOBEC-3G (Homo sapiens) (UniProt Q9HC16); experiment: qHTS for inhibitors of Vif-A3G interactions: Validation (AID 588379)
# Outline: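 Yellow fluorescence (Ex 488, Em 500-530) of Vif-coexpressing HeLa A3G-eYFP cells, scanned by Acumen cytometer, reports blocked A3G degradation. Cells plated at 700/well overnight at 37 deg C before compound addition, then a further overnight compound incubation at 37 deg C.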
# [9] = system: Zika virus NS2B-NS3 protease; experiment: Primary screen GU AMC qHTS for Zika virus inhibitors (AID 1347154); further: nearly all actives have a fitted effect of over 70% in size
# Outline: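 Unlinked Zika NS2B hydrophilic domain/NS3 protease domain noncovalent complex (25 nM final) in 10 mM Tris-HCl pH 8.0, 0.01% Tween 20, with AMC peptide substrate. Fluorescence (ex 340, em 450 nm) change over 15 min, room temperature; percent inhibition fitted to 4-parameter Hill equation.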
# [10] = Counterscreen qHTS for small molecule stabilizers of the endoplasmic reticulum resident proteome: GLuc-NoTag assay (AID 1508627)
# Outline: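 Secreted GLuc lacking the SERCaMP modification is measured in SH-SY5Y cells exposed to compound for 19 h and then to thapsigargin (100 nM, 4 h) to deplete ER calcium; hits retested at 11 concentrations, up to 76.6 uM.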
# [11] = Confirmatory qHTS for small molecule stabilizers of the endoplasmic reticulum resident proteome: Secreted ER Calcium Modulated Protein (SERCaMP) assay (AID 1508628); further: nearly all actives have a fitted effect of over 40% in size
# Outline: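 Reporter secretion upon ER calcium depletion (100 nM thapsigargin, 4 h, 37C) is measured as medium luminescence with coelenterazine, after 16 h compound pretreatment of SH-SY5Y-GLuc-SERCaMP cells; primary at three concentrations up to 38.3 uM, follow-up at 11 (up to 76.6 uM).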
# [12] = Validation of Assay for Modulators of Lamin A Splicing (AID 1459; active means well fitted curve in the direction sought with a large enough effect in the signal ratio; the % refers to the signal ratio;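 further: cells exposed to compound for two days before reading; ratio rise marks activators and ratio drop marks inhibitors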)
# Outline: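 Readout: ratio of GFP (500-530 nm) to RFP (575-640 nm) total object intensity by 488 nm laser-scanning cytometry after 48 hrs. Cells were HeLa S3 clones carrying lamin A-EGFP minigene plus DsRed2 viability reporter; vehicle 0.5% DMSO final.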
# [13] = qHTS Assay for Lipid Storage Modulators (AID 1519; calls by dose curve); conditions: Drosophila S3 cells, BODIPY lipid droplet/cell ratio, laser cytometry, cells loaded with oleic acid
# Outline: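 Cells seeded at 5,000 per well were treated with compounds over a concentration series and loaded with oleic acid (400 uM, as added). Lipid droplet fluorescence (488 nm excitation, 500-530 nm channel) was read by laser-scanning cytometry and normalized to 20 uM Triacsin C.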
# [14] = target: DNA repair nuclease/redox regulator APEX1 (Homo sapiens) (UniProt P27695); experiment: qHTS Validation Assay for Inhibitors of the Human Apurinic/apyrimidinic Endonuclease 1 (APE1) (AID 1705;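 further: TAMRA fluorescence gain over two minutes as APE1 cuts a quenched THF abasic duplex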)
# Outline: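 Read-out: TAMRA fluorescence (525 nm ex, 598 nm em) from cleavage of a quenched THF abasic-site duplex, 50 nM final; activity taken as intensity change between third and first of three reads 60 s apart.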
# [15] = Counterscreen for APE1 Inhibitors: Fluorescent Dye Displacement Validation Assay (AID 1707)
# Outline: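 Loss of Thiazole Orange fluorescence marks promiscuous DNA binders. The dye (250 nM) is mixed with 50 nM abasic-site dsDNA in pH7.5 Tris buffer containing MgCl2, then compounds are added and emission is read once.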
# [16] = target: Endonuclease 4 (Escherichia coli (strain K12)) (UniProt P0A6C1); experiment: Counterscreen for APE1 Inhibitors: qHTS Validation Assay for Inhibitors of Endonuclease IV (AID 1708)
# Outline: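 Enzyme (2 nM) + compound, 15 min RT; add 50 nM TAMRA/BHQ-2 THF-site dsDNA; kinetic read ex525/em598, 3 reads/60 s; activity = read 3 − read 1. Buffer Tris pH 7.5, 50 mM NaCl, 2 mM MgCl2, DTT, Tween-20.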
# [17] = qHTS for differential inhibitors of proliferation of Plasmodium falciparum line 7G8 (AID 1815);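 further: potency means the concentration at half of the fitted maximal effect; parasite growth measured after three days of incubation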
# [18] = qHTS for differential inhibitors of proliferation of Plasmodium falciparum line GB4 (AID 1816); conditions: Potency: Plasmodium falciparum GB4 proliferation inhibition;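 further: potency means the concentration at half of the fitted maximal effect; parasite growth measured after 72 h incubation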
# [19] = qHTS for differential inhibitors of proliferation of Plasmodium falciparum line D10 (AID 1877);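 further: potency means the concentration at half of the fitted maximal effect; parasites grown with compound for 72 h before DNA staining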
# [20] = qHTS for differential inhibitors of proliferation of Plasmodium falciparum line W2 (AID 1883); conditions: Potency: Plasmodium falciparum W2 proliferation inhibition;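 further: potency means the concentration at half of the fitted maximal effect; parasites grown with compound for 72 h before lysis and staining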
# [21] = qHTS for differential inhibitors of proliferation of Plasmodium falciparum line HB3 (AID 1886); conditions: Potency: Plasmodium falciparum HB3 proliferation inhibition;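 further: potency means the concentration at half of the fitted maximal effect; parasites grown with compound for 72 h before SYBR Green readout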
# [22] = target: ATP-dependent DNA helicase Q1 (Homo sapiens) (UniProt P46063); experiment: qHTS Validation Assay for Inhibitors of RecQ-Like Dna Helicase 1 (RECQ1) (AID 2353)
# Outline: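 RECQ1T1 50 nM; forked duplex (20 bp + 30-nt ss tails) 200 nM, ATP 2 mM final; pH 8.0, 2 mM MgCl2, 2.5 ug/ml poly(dI-dC); 15 min compound preincubation; discontinuous kinetic read over 2 h at RT.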
# [23] = Validation screen for small molecules that induce DNA re-replication in MCF 10A normal breast cells (AID 463097); further: nearly all actives have a fitted effect of over 60% in size
# Outline: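 250 MCF 10A cells/well; compound pin-transferred; 48 hr, 37 C, 5% CO2; Hoechst 40 min; imaged 405/500-530 nm. Hits = more high-intensity nuclei.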
# [24] = Quantitative high throughput screen for delayed death inhibitors of the malarial parasite plastid, 96 hour incubation (AID 488745);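 further: luciferase-expressing P. falciparum in erythrocytes at 2% hematocrit and 0.1% parasitemia; nearly all actives have a fitted effect of over 70% in size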
# Outline: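 Readout is firefly luciferase luminescence from an integrated reporter in P. falciparum; lower signal marks inhibited growth. Cultures at 2% hematocrit and 0.1% parasitemia were treated with compound across two generations (96 h, 37 C, 5% CO2).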
# [25] = target: M-phase phosphoprotein 8 (Homo sapiens) (UniProt Q99549); experiment: qHTS Validation Assay for Inhibitors for MPP8 Chromodomain Interactions with Methylated Histone Tails (AID 488949);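 further: AlphaScreen signal from MPP8 chromodomain bound to biotinylated H3K9me3 peptide; top concentration of the series differs between compounds; nearly all actives have a fitted effect of over 55% in size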
# Outline: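 AlphaScreen read-out: streptavidin donor and nickel chelate acceptor beads (final 10 ug/mL), 30 min in the dark at RT. Complex of 50 nM MPP8 and 50 nM b-H3(1-18)K9me3 peptide had been exposed to compounds for 30 min beforehand.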
# [26] = target: Transient receptor potential cation channel subfamily V member 1 (Homo sapiens) (UniProt Q8NER1); experiment: HTS Assay for Compounds that Act as Enhancers of the Vanilloid Receptor 1 (AID 488979)
# Outline: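 TRPV1-expressing cells loaded with Fluo-8 calcium dye; compounds added and calcium influx read kinetically for 3 min (agonist phase), then capsaicin at EC20 added and read 2 min more for enhancement. Fluorescence ex 480/em 520 nm.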
# [27] = target: Galactokinase (Homo sapiens) (UniProt P51570); experiment: qHTS Validation Assay for Inhibitors of Human Galactokinase (GALK) (AID 493189)
# Outline: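 Luminescence from leftover ATP (Kinase-Glo Plus, 10 min) served as read-out after a 1 h room-temperature reaction of 5 nM GALK, 100 uM galactose and 35 uM ATP at pH8.0.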
# [28] = Validation screen for small molecules that induce DNA re-replication in SW480 colon adenocarcinoma cells (AID 504364)
# Outline: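 Image-based qHTS: compounds were incubated with SW480 cells for 48 hr, nuclei stained with Hoechst, and per-nucleus fluorescence intensity scanned to flag cells with excess DNA content.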
# [29] = target: Voltage-gated inwardly rectifying potassium channel KCNH2 (Homo sapiens) (UniProt Q12809); experiment: qHTS Assay for Small Molecule Inhibitors of the Human hERG Channel Activity (AID 588834);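 further: top concentration of the series differs between compounds; lower thallium flux fluorescence means stronger hERG block; nearly all actives have a fitted effect of over 50% in size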
# Outline: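 Thallium-flux (FluxOR) read-out on FDSS: fluorescence read 10 s before and 2 min after stimulation buffer. hERG-BacMam-transduced U2OS cells, compound exposure about 10 min. AC50 by standard Hill equation.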
# Chain of Glucocorticoid receptor (Homo sapiens) (P04150 whole entry, looked up, the tested form may be a part): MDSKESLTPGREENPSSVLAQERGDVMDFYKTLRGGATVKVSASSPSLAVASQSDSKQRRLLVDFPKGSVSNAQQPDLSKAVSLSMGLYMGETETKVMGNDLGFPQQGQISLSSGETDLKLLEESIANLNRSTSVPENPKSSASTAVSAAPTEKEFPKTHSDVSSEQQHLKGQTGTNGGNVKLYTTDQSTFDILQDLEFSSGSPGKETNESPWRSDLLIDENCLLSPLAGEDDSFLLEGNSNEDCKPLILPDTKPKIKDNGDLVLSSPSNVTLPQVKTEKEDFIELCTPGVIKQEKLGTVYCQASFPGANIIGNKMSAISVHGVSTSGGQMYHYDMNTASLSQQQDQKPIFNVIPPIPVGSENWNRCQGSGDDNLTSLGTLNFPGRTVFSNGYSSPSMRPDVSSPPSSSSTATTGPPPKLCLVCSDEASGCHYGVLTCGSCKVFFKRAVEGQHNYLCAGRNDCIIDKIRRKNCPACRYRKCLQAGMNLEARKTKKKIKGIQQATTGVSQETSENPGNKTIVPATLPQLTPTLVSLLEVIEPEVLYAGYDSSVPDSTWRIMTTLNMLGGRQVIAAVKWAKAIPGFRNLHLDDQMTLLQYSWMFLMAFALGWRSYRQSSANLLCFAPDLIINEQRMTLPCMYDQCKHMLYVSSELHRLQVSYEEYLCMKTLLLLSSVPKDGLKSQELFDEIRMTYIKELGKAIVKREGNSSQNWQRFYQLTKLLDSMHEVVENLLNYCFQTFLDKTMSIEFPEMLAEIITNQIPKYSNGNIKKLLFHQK
# Chain of Voltage-gated inwardly rectifying potassium channel KCNH2 (Homo sapiens) (Q12809 whole entry, looked up): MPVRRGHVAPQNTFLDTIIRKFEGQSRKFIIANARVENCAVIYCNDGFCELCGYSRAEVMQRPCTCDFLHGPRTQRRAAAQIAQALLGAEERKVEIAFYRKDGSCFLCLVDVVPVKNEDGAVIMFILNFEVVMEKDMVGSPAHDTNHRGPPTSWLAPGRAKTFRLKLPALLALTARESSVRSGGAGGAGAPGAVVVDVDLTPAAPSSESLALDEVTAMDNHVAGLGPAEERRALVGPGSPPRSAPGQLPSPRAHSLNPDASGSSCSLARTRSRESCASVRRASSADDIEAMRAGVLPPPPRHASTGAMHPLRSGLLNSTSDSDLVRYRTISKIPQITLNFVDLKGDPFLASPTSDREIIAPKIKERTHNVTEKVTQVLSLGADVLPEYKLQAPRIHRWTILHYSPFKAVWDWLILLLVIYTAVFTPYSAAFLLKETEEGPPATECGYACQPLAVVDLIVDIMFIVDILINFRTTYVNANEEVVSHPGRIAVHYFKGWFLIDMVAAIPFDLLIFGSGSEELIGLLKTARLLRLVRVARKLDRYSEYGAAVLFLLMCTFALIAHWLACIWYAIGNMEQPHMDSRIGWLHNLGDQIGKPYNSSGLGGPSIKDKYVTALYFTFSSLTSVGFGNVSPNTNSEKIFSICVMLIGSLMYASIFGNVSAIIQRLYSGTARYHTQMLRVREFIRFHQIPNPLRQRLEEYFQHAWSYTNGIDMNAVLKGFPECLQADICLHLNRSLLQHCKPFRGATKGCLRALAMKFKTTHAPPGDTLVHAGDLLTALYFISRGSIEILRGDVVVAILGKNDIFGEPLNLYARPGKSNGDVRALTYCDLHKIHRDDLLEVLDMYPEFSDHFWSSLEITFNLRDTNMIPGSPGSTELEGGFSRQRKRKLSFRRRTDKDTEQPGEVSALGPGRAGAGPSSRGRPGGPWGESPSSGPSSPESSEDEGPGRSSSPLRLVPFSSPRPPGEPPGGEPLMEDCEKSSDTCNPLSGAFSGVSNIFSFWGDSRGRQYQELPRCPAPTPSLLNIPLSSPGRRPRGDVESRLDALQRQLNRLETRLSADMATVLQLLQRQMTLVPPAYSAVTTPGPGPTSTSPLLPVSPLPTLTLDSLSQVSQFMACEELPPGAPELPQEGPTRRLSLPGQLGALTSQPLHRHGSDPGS
# Chain of 3',5'-cyclic-AMP phosphodiesterase 4B (Homo sapiens) (Q07343 whole entry, looked up): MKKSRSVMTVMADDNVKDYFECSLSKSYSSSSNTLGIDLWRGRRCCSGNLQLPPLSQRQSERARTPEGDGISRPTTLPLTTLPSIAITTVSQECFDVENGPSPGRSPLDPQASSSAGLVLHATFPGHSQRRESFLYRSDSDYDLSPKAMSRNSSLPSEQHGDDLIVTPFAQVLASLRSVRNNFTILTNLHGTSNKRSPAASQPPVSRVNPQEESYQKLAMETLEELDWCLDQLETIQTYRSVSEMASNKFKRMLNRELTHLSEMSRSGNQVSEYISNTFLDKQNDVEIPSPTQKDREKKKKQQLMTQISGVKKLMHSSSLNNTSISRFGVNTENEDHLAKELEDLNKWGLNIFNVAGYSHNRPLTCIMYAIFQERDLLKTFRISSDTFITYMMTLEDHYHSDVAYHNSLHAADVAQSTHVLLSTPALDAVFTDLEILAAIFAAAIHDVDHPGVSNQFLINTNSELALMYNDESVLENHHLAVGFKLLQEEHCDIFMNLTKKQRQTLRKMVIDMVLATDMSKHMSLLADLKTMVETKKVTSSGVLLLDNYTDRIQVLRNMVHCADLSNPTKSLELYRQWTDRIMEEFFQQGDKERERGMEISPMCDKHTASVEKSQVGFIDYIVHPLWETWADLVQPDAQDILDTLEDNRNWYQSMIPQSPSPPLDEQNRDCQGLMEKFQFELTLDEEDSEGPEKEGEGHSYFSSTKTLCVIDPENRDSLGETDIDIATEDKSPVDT
# Chain of Cytochrome P450 1A2 (Homo sapiens) (P05177 whole entry, looked up): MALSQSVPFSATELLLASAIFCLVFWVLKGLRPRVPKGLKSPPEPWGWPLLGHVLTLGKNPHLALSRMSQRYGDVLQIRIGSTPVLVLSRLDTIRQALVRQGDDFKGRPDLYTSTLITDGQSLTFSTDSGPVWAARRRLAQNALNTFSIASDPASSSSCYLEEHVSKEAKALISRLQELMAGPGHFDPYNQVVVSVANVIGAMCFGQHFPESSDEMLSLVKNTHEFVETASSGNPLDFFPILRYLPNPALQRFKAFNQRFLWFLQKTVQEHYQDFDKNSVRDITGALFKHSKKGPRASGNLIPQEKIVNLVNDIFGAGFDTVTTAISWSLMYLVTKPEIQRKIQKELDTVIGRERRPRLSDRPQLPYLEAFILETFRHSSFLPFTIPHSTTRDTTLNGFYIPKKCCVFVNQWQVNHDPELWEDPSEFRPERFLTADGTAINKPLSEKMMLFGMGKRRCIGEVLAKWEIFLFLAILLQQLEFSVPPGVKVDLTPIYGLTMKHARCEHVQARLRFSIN
# Chain of Transient receptor potential cation channel subfamily V member 1 (Homo sapiens) (Q8NER1 whole entry, looked up): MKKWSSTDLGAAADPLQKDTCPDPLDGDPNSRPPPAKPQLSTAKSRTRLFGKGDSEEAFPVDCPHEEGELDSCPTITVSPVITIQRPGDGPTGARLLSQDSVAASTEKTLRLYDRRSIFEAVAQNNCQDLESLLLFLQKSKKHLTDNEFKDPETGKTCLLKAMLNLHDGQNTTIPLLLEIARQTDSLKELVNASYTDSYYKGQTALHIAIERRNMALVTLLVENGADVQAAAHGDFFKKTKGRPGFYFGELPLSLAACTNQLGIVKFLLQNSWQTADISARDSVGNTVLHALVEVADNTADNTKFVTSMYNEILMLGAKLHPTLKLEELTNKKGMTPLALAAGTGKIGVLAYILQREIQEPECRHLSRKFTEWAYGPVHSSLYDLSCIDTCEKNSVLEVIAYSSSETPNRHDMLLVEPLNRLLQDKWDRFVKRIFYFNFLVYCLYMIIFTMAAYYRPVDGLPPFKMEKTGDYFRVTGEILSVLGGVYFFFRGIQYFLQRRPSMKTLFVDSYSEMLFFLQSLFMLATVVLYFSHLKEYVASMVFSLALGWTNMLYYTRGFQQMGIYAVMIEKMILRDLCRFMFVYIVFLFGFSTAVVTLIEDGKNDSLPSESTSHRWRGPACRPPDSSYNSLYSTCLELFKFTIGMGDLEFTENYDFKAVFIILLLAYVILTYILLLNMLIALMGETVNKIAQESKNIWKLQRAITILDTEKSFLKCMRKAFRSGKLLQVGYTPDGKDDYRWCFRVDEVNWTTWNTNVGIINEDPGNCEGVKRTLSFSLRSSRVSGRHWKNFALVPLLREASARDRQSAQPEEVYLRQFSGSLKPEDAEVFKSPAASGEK
# Chain of Ubiquitin carboxyl-terminal hydrolase 1 (Homo sapiens) (O94782 whole entry, looked up): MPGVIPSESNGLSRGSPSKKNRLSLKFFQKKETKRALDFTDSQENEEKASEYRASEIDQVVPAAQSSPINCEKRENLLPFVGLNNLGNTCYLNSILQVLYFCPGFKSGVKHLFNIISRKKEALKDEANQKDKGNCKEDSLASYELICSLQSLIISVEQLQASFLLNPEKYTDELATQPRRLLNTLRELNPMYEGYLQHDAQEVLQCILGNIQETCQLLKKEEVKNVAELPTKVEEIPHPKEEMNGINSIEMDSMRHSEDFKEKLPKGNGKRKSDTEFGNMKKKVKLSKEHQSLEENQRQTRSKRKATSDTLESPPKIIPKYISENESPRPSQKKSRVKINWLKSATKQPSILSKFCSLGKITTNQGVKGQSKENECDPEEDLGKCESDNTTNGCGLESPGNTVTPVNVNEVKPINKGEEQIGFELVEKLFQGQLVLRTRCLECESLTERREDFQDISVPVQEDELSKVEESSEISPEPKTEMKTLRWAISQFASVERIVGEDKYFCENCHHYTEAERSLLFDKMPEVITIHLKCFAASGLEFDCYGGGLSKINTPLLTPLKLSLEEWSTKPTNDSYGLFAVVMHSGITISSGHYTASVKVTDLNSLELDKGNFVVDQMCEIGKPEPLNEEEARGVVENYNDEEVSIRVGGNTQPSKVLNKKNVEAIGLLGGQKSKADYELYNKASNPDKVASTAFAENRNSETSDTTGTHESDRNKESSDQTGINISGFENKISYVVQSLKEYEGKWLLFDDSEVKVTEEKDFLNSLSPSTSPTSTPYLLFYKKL
structure (smiles),measurement,setting,value
C[C@@H](NCc1cc(Br)cc2[nH]c(=O)c(=O)[nH]c12)P(=O)(O)O,Potency,[1],inactive
same,Potency,[2],0.264 µM (active)
same,Potency,[3],> 46 µM (inactive)
same,Potency,[4],inactive
same,Potency,[5],inactive
same,Potency,[6],inactive
same,Potency,[7],inactive
same,Potency,[8],inactive
same,Potency,[9],inactive
same,Potency,[10],inactive
same,Potency,[11],inactive
C/C=C1\C(=O)CC2C3CCC4=CC(=O)CC[C@]4(C)C3CC[C@]12C (some centres not stated),outcome,[12],inactive
same,"activity change, negative = inhibition",[13]; at 57.5 µM (top of the series),1.38% (inactive)
same,max response,[13]; measured here: cell count channel max response,72.1%
same,max response,[13]; measured here: lipid channel max response,74.6%
same,Potency,[14],inactive
same,Potency,[15],inactive
same,Potency,[16],inactive
same,Potency,[17],11.2 µM (active)
same,Potency,[18],14.1 µM (active)
same,Potency,[19],10 µM (active)
same,Potency,[20],7.08 µM (active)
same,Potency,[21],11.2 µM (active)
same,Potency,[22],inactive
same,Potency,[23],inactive
same,Potency,[24],inactive
same,Potency,[25],inactive
same,outcome,[26],inactive
same,outcome,[27],inactive
same,outcome,[28],inactive
same,Potency,[29],inactive
same,Potency,[9],inactive
